High-throughput results: PubChem BioAssay, National Center for Advancing Translational Sciences (NCATS)
G9a inh: blocks human histone lysine methyltransferase G9a; Q96KQ7; G9a H3K9 monomethylation, AlphaScreen, 2 h; Potency, µM (titrated, usually from 102 µM), for inactives: at the highest dose activity, negative = inhibition, hits mostly inhibitors; hit rate 8.8% among 350,000; AID 504332; further: potency means the concentration at half of the fitted maximal effect; on the % scale 0 is the no-effect control and ±100 the full control effect; nearly all actives have a fitted effect of over 75% in size
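AlphaScreen read-out: biotin-H3K9 peptide (500 nM) methylation by 20 nM enzyme with 20 uM SAM, 2 h at room temperature after 15 min compound preincubation; anti-monomethyl H3K9 antibody plus donor/acceptor beads, 10 min dark.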
BAZ2B inh: blocks human BAZ2B; AlphaScreen BAZ2B-H3K14Ac peptide displacement; Potency, µM (doses to about 114 µM), inactives show top-dose activity change, negative = inhibition, actives largely listed as inhibitors; hit rate 4.4% among 360,000; AID 504333; Q9UIF8; further: potency means the concentration at half of the fitted maximal effect; on the % scale 0 is the no-effect control and ±100 the full control effect; nearly all actives have a fitted effect of over 60% in size
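Inhibition is scored as reduced AlphaScreen emission. The BAZ2B/b-H3(5-23)K14Ac complex (50 nM each) in PBS pH 7.4, 0.01% Tween-20 meets compound (up to 110 uM) for 30 min at RT before bead addition.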
HP1b binding inh: HP1-beta chromodomain-methylated histone interaction inhibition; P83916; AlphaScreen HP1-beta / biotin-H3K9me3 peptide binding; Potency, µM (series often up to 114 µM), for the others: at the top dose activity change, negative = inhibition, usual class: inhibitors; hit rate 0.56% among 390,000; AID 540317; further: potency means the concentration at half of the fitted maximal effect; nearly all actives have a fitted effect of over 70% in size
Target sequence (P83916 whole entry, looked up): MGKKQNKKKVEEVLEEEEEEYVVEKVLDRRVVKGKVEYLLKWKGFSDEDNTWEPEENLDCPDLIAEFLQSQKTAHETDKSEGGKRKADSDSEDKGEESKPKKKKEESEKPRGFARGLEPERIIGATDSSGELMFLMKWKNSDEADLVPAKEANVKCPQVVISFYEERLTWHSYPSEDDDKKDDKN
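HP1-beta protein (50 nM final) preincubated 30 min at room temperature with biotinylated H3(1-18)K9me3 peptide (50 nM) in PBS pH 7.4, 0.01% Tween-20, then compound added for 30 min. AlphaScreen streptavidin donor/nickel chelate acceptor beads (10 ug/mL final), 30 min dark, luminescence read.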
Sfp inh: inhibitors of Bacillus subtilis Sfp phosphopantetheinyl transferase. Q9F4F7. Biochemical Sfp PPTase activity, qHTS. Potency, µM, for inactives: largest response in the series, negative = inhibition, most hits filed as inhibitors. hit rate 3.5% among 310,000. AID 1490;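 further: the enzyme is Sfp with the accession as filed and its product quenches rhodamine fluorescence; potency means the concentration at half of the fitted maximal effect; 0% = enzyme reaction without inhibitor and -100% = no enzyme wells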
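Step 1, compound plus 15 nM Sfp-PPTase, 15 min, room temperature. Step 2, add rhodamine-CoA (5 uM) and BHQ-2-YbbR (12.5 uM). Step 3, read 525/598 nm fluorescence at 0 and 30 min.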
JMJD2A Tudor inh: inhibitors of human JMJD2A Tudor domain | AID 504339 | hit rate 4.4% among 390,000 | Potency, µM (top dose mostly 114 µM), for the others: top-dose activity change, negative = inhibition, most hits filed as inhibitors | AlphaScreen JMJD2A-Tudor / H3K4me3 peptide binding; further: potency means the concentration at half of the fitted maximal effect; on the % scale 0 is the no-effect control and ±100 the full control effect; nearly all actives have a fitted effect of over 50% in size
L3MBTL1 inh: inhibitors of human L3MBTL1; Potency, µM (highest dose often 57.1 µM), inactives show top-dose activity, negative = inhibition, hits mostly inhibitors; hit rate 0.66% among 230,000; AID 485360; AlphaScreen L3MBTL1–H3K9me1 peptide binding; further: potency means the concentration at half of the fitted maximal effect; on the % scale 0 is the no-effect control and ±100 the full control effect; nearly all actives have a fitted effect of over 60% in size
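L3MBTL1 50 nM + b-AHA-H3(1-15)K9me1 75 nM, 30 min RT; compound added, 30 min RT; streptavidin donor/Ni-chelate acceptor beads 10 ug/mL each final, 30 min RT dark; AlphaScreen read.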
12-hLO cuvette: confirmation of human 12-lipoxygenase inhibitors, 8HQ series round 1. purified 12-hLO, cuvette UV 234 nm product formation. AID 2163. shares compounds with BAZ2B inh. hit rate 60% among 35. Potency, µM, most hits filed as inhibitors;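 active means compounds that slowed 12-hLO product formation enough to yield a measured IC50 potency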
JMJD2E inh-1: blocks human JMJD2E demethylase activity | Potency, µM (series often up to 57 µM), for the others: at the top dose activity, negative = inhibition, usual class: inhibitors | shares compounds with BAZ2B inh | JMJD2E demethylase, FDH-coupled NADH fluorescence | hit rate 89% among 130 | AID 493212
JMJD2E inh-2: confirmation of inhibitors of human JMJD2E demethylase | shares compounds with JMJD2A Tudor inh | Recombinant JMJD2E, FDH-coupled NADH fluorescence (FDH is formaldehyde dehydrogenase) | Potency, µM (series often up to 56.8 µM), without a hit: top-dose activity change, negative = inhibition, actives largely listed as inhibitors | hit rate 93% among 140 | AID 2677
FDH inh: FDH (Pseudomonas putida) inhibition counter-screen; shares compounds with JMJD2A Tudor inh; FDH enzyme assay, NADH fluorescence kinetic; Potency, µM (top dose mostly 56.7 µM), for the others: at the top dose activity, negative = inhibition, hits mostly inhibitors; hit rate 10% among 140; AID 2680
Target sequence (P46154 whole entry, looked up): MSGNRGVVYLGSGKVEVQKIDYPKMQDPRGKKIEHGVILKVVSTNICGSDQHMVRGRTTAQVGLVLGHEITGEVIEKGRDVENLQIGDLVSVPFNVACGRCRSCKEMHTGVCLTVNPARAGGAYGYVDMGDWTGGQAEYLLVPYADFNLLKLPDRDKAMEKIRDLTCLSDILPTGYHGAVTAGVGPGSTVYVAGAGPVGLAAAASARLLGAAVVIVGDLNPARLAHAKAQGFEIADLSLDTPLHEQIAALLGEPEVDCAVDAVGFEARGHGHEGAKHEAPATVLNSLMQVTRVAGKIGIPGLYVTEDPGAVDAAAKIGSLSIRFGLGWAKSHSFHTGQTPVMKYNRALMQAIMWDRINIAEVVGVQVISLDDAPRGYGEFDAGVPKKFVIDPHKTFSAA
JMJD2E MS inh: human KDM4E demethylase inhibition. AID 2688. Potency, µM, most hits filed as inhibitors. shares compounds with JMJD2A Tudor inh. hit rate 90% among 45. recombinant JMJD2E demethylation, MALDI-TOF-MS;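 active means compounds whose IC50 for blocking JMJD2E demethylation is below 100 µM; inconclusive means dose dependent effect but IC50 above 100 µM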
* hit, by the source's call; i = inactive; ? = inconclusive; / = not tested or not shown; [ ] = another dose, or the depositor's remark. Compounds with a hit are over-represented: about 12% of the library has one in this group of screens. Unless noted, the call rests on the fitted dose curve; in most records, active means well fitted curve in the direction sought with a large enough effect; inconclusive means small, poorly fitted or top-dose-only effect, or another doubt; inactive means no such curve, though single readings can be large; an effect the other way counts as inactive or inconclusive.

SMILES	G9a inh	BAZ2B inh	HP1b binding inh	Sfp inh	JMJD2A Tudor inh	L3MBTL1 inh	JMJD2E inh-1	JMJD2E inh-2	FDH inh	others
O=C(O)CNC1=NCCCCC1	9%	10%	14%	4%	-8%	4%	/	/	/
Oc1cc(-c2ccncc2)cc2cccnc12	10%[12.7 µM]	2.8µM*	47%	/	45µM*	7.1µM*	32µM*	16µM*	-27%	JMJD2E MS inh=23*
Cc1ccc2c(=O)c(C(=O)c3ccccc3)cn(CC(=O)NCc3ccccc3)c2n1	-15%[59 µM]	9%[57.1 µM]	38%	/	6%	/	/	/	/
Oc1cc(-c2ccc(N3CCCCC3)nc2)cc2cccnc12	-3%[12.7 µM]	9%	58%	/	-28%	7%	26µM*	32µM*	-73%
CCC(=O)NC(c1ccc(C)cc1)c1ccc2cccnc2c1O (stereo not given)	20%	22µM*	51%	18%	79µM*	?	13µM*	13µM*	-18%	12-hLO cuvette=i
Cc1ccc(C)c(N2CCN(C(=O)c3cc4cc5ccc(C)cc5nc4s3)CC2)c1	-2%[59 µM]	8%	7%	/	-12%	/	/	/	/
CCC(=O)NC(c1ccco1)c1cc(Br)c2cccnc2c1O (stereo not given)	4%[12.7 µM]	28µM*	/	/	/	-22%	32µM*	/	/	12-hLO cuvette=2µM*
COc1ccc(C2/C=C\CN(C(=O)c3ccccc3)C(Cc3ccccc3)C(=O)N2Cc2ccc(F)cc2)cc1 (stereo not given)	/	/	6%	-7%	-21%	/	/	/	/
c1ccc(-c2nc3ccccc3nc2N2CCOCC2)cc1	68%[59 µM]	62%	156%	4%	136%	24%	/	/	/
Cn1nnnc1SCc1nnc(-c2ccc(Cl)cc2)o1	6%[59 µM]	-15%	56%	13%	3%	1%	/	/	/
COC(=O)c1ccc(O)c2ncccc12	/	/	/	/	/	/	20µM*	20µM*	-27%
CC(C)=CCC[C@](C)(O)C1CC=C(C)CC1 (stereo not given in full)	-44%[2.33 µM]	/	/	14%	/	/	/	/	/
CCOc1ccc(C(NC(=O)CC)c2c(O)ccc3ccccc23)cc1 (stereo not given)	?	-31%	-2%	1%	-27%	1%	/	/	/
Cc1c(C(=O)Nc2ccccc2Cl)oc2ccc(S(=O)(=O)N3CCCCCC3)cc12	2%[59 µM]	3%	1%	/	-17%	/	/	/	/
O=S(=O)(Nc1ccccc1F)c1ccc(O)c2ncccc12	/	/	/	/	/	/	29µM*	13µM*	-36%
CN(C)c1ccc(-c2cc(O)c3ncccc3c2)cc1	-4%[12.7 µM]	1%	28%	/	?	-6%	16µM*	16µM*	-9%
O=c1cc(Nc2ccc3c(c2)OCCO3)[nH]c(=O)n1-c1ccc(Br)cc1	18%[59 µM]	-5%	9%	-9%	-7%	3%	/	/	/
OCc1cn(Cc2ccc(O)c3ncccc23)cn1	-21%[12.7 µM]	1µM*	/	/	/	7.1µM*	11µM*	11µM*	-9%
COc1ccc(Cn2nnnc2C(C(C)C)N2CCN(c3ccccc3OC)CC2)cc1 (stereo not given)	-37%[12.7 µM]	-13%	26%	8%	-19%	/	/	/	/
